According to PubChem BioAssay AID1159580 (chemical genetic matrix, 2015):
The whole screen tested about 5,500 compounds, of which about 2,000 (36%) were called active. Roughly 18% stayed inconclusive and do not appear here. Cut-off read from the data, not from the text of the source: active = normalized growth mostly below about 0.91 (no sharp cut-off); inconclusive = no clear call, values can overlap the other calls; inactive = mostly above about 0.92. This is one part of the list.

Assay: chemical genetic growth profiling, strain panel (AID 1159580);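 note: tested at 20 µM; growth read once vehicle control cultures reached saturation at 30 °C; 1 = growth at the plate median or of vehicle wells; lower values mean less growth of the strain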
Conditions: growth OD

Measured: normalized growth

CC(=O)Oc1ccccc1C(=O)Oc1ccccc1C(=O)O
inactive: S. cerevisiae deletion strains, locus YJR075W, strain HOC1, stronger effect = lower value 1.02 | S. cerevisiae deletion strains, locus YKL009W, strain mrt4, stronger effect = lower value 0.981 | S. cerevisiae deletion strains, locus YKL068W, stronger effect = lower value 0.985 | S. cerevisiae deletion strains, locus YKL085W, strain MDH1 (second series), stronger effect = lower value 0.998 | S. cerevisiae deletion strains, locus YKL085W, strain MDH1, stronger effect = lower value 0.998 | S. cerevisiae deletion strains, locus YKL160W, strain elf1, stronger effect = lower value 0.999 | S. cerevisiae deletion strains, locus YKL190W, strain CNB1, stronger effect = lower value 1 | S. cerevisiae deletion strains, locus YKR001C, strain vps1, stronger effect = lower value 0.979 | S. cerevisiae deletion strains, locus YKR026C, strain gcn3, stronger effect = lower value 1.01 | S. cerevisiae deletion strains, locus YKR091W, strain srl3, stronger effect = lower value 1 | S. cerevisiae deletion strains, locus YLL001W, strain dnm1, stronger effect = lower value 1 | S. cerevisiae deletion strains, locus YLL026W, stronger effect = lower value 1.01 | S. cerevisiae deletion strains, locus YLL041C, strain sdh2, stronger effect = lower value 1 | S. cerevisiae deletion strains, locus YLR027C, strain aat2, stronger effect = lower value 1.01 | S. cerevisiae deletion strains, locus YLR039C, strain RIC1, stronger effect = lower value 0.983 | S. cerevisiae deletion strains, locus YLR058C, strain SHM2, stronger effect = lower value 0.995 | S. cerevisiae deletion strains, locus YLR102C, strain apc9, stronger effect = lower value 0.976 | S. cerevisiae deletion strains, locus YLR113W, strain HOG1, stronger effect = lower value 0.977 | S. cerevisiae deletion strains, locus YLR221C, strain rsa3, stronger effect = lower value 0.998 | S. cerevisiae deletion strains, locus YLR258W, strain gsy2, stronger effect = lower value 0.994 | S. cerevisiae deletion strains, locus YLR262C, strain YPT6 (second series), stronger effect = lower value 1 | S. cerevisiae deletion strains, locus YLR262C, strain YPT6, stronger effect = lower value 0.969 | S. cerevisiae deletion strains, locus YLR268W, strain sec22, stronger effect = lower value 1 | S. cerevisiae deletion strains, locus YLR320W, strain mms22, stronger effect = lower value 0.998 | S. cerevisiae deletion strains, locus YLR330W, strain CHS5, stronger effect = lower value 0.992 | S. cerevisiae deletion strains, locus YLR342W, strain FKS1 (second series), stronger effect = lower value 0.99 | S. cerevisiae deletion strains, locus YLR342W, strain FKS1, stronger effect = lower value 1 | S. cerevisiae deletion strains, locus YLR357W, strain rsc2, stronger effect = lower value 1.01 | S. cerevisiae deletion strains, locus YLR370C, strain arc18, stronger effect = lower value 1 | S. cerevisiae deletion strains, locus YLR371W, strain rom2, stronger effect = lower value 0.975 | S. cerevisiae deletion strains, locus YLR384C, strain iki3, stronger effect = lower value 0.995 | S. cerevisiae deletion strains, locus YLR418C, strain cdc73, stronger effect = lower value 0.997 | S. cerevisiae deletion strains, locus YML016C, strain PPZ1, stronger effect = lower value 0.996 | S. cerevisiae deletion strains, locus YML032C, strain rad52, stronger effect = lower value 0.983 | S. cerevisiae deletion strains, locus YML120C, strain ndi1, stronger effect = lower value 1.01 | S. cerevisiae deletion strains, locus YML124C, strain tub3, stronger effect = lower value 0.992 | S. cerevisiae deletion strains, locus YMR058W, strain fet3, stronger effect = lower value 1.01 | S. cerevisiae deletion strains, locus YMR078C, strain ctf18, stronger effect = lower value 0.984 | S. cerevisiae deletion strains, locus YMR125W, strain sto1, stronger effect = lower value 0.986 | S. cerevisiae deletion strains, locus YMR129W, stronger effect = lower value 0.997 | S. cerevisiae deletion strains, locus YMR205C, strain PFK2, stronger effect = lower value 0.998 | S. cerevisiae deletion strains, locus YMR223W, strain ubp8, stronger effect = lower value 0.969 | S. cerevisiae deletion strains, locus YMR231W, strain pep5, stronger effect = lower value 0.996 | S. cerevisiae deletion strains, locus YMR263W, strain SAP30, stronger effect = lower value 1.01 | S. cerevisiae deletion strains, locus YMR307W, strain GAS1, stronger effect = lower value 0.995 | S. cerevisiae deletion strains, locus YNL067W, strain RPL9B, stronger effect = lower value 1.01 | S. cerevisiae deletion strains, locus YNL071W, strain lat1, stronger effect = lower value 1.01 | S. cerevisiae deletion strains, locus YNL128W, strain TEP1, stronger effect = lower value 1 | S. cerevisiae deletion strains, locus YNL153C, strain GIM3, stronger effect = lower value 1.01 | S. cerevisiae deletion strains, locus YNL183C, strain NPR1, stronger effect = lower value 0.921 | S. cerevisiae deletion strains, locus YNL209W, strain ssb2, stronger effect = lower value 1.01 | S. cerevisiae deletion strains, locus YNL233W, strain BNI4, stronger effect = lower value 0.999 | S. cerevisiae deletion strains, locus YNL248C, strain rpa49, stronger effect = lower value 0.925 | S. cerevisiae deletion strains, locus YNL250W, strain rad50, stronger effect = lower value 0.974 | S. cerevisiae deletion strains, locus YNL271C, strain bni1, stronger effect = lower value 0.971 | S. cerevisiae deletion strains, locus YNL298W, strain CLA4, stronger effect = lower value 0.979 | S. cerevisiae deletion strains, locus YNL307C, strain MCK1, stronger effect = lower value 0.983 | S. cerevisiae deletion strains, locus YNL322C, strain KRE1 (second series), stronger effect = lower value 0.998 | S. cerevisiae deletion strains, locus YNL322C, strain KRE1, stronger effect = lower value 1 | S. cerevisiae deletion strains, locus YNR049C, strain mso1, stronger effect = lower value 1.01 | S. cerevisiae deletion strains, locus YNR052C, strain pop2, stronger effect = lower value 0.975 | S. cerevisiae deletion strains, locus YOL006C, strain TOP1, stronger effect = lower value 1 | S. cerevisiae deletion strains, locus YOL012C, strain htz1 0.794 | S. cerevisiae deletion strains, locus YOL147C, strain pex11, stronger effect = lower value 0.991 | S. cerevisiae deletion strains, locus YOR001W, strain rrp6, stronger effect = lower value 0.972 | S. cerevisiae deletion strains, locus YOR061W, strain CKA2, stronger effect = lower value 0.995 | S. cerevisiae deletion strains, locus YOR069W, strain VPS5, stronger effect = lower value 0.992 | S. cerevisiae deletion strains, locus YOR070C, strain gyp1, stronger effect = lower value 1.02 | S. cerevisiae deletion strains, locus YOR080W, strain dia2, stronger effect = lower value 1 | S. cerevisiae deletion strains, locus YOR083W, strain WHI5, stronger effect = lower value 1.01 | S. cerevisiae deletion strains, locus YOR106W, strain vam3, stronger effect = lower value 1.01 | S. cerevisiae deletion strains, locus YOR136W, strain idh2, stronger effect = lower value 0.978 | S. cerevisiae deletion strains, locus YOR144C, strain elg1, stronger effect = lower value 0.991 | S. cerevisiae deletion strains, locus YOR184W, strain ser1, stronger effect = lower value 0.971 | S. cerevisiae deletion strains, locus YOR231W, strain MKK1, stronger effect = lower value 0.992 | S. cerevisiae deletion strains, locus YOR265W, strain rbl2, stronger effect = lower value 1.03 | S. cerevisiae deletion strains, locus YOR270C, strain vph1, stronger effect = lower value 1.01 | S. cerevisiae deletion strains, locus YOR290C, strain snf2, stronger effect = lower value 0.974 | S. cerevisiae deletion strains, locus YOR316C, strain cot1, stronger effect = lower value 0.978 | S. cerevisiae deletion strains, locus YPL051W, strain arl3, stronger effect = lower value 1.03 | S. cerevisiae deletion strains, locus YPL055C, strain LGE1, stronger effect = lower value 1.02 | S. cerevisiae deletion strains, locus YPL078C, strain atp4, stronger effect = lower value 0.998 | S. cerevisiae deletion strains, locus YPL106C, strain sse1, stronger effect = lower value 0.993 | S. cerevisiae deletion strains, locus YPL240C, strain hsp82, stronger effect = lower value 1.01 | S. cerevisiae deletion strains, locus YPL241C, strain CIN2, stronger effect = lower value 0.965 | S. cerevisiae deletion strains, locus YPL256C, strain CLN2, stronger effect = lower value 0.992 | S. cerevisiae deletion strains, locus YPR119W, strain clb2, stronger effect = lower value 0.991 | S. cerevisiae deletion strains, locus YPR141C, strain kar3, stronger effect = lower value 0.975 | S. cerevisiae deletion strains, locus YPR163C, strain tif3, stronger effect = lower value 0.987 | S. cerevisiae deletion strains, locus YPR167C, strain met16, stronger effect = lower value 0.988 | S. cerevisiae deletion strains, strain wtn01, stronger effect = lower value 0.998 | S. cerevisiae strains, strain wild type, stronger effect = lower value 0.998
